This note sets out measurements from the supplement of paper PMC10849652.

The full data set covers some 7,900 targets. This sample favours those with a hit. About 0.6% of all pairs of compound and target were hits. Unmarked numbers belong to inactive results.

UniProt Q5JTJ3, sequence (Q5JTJ3 whole entry, looked up): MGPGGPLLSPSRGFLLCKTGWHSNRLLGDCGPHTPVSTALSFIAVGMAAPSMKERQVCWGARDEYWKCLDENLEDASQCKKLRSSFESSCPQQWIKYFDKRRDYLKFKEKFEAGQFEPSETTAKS
UniProt Q8IWX8, sequence (Q8IWX8 whole entry, looked up): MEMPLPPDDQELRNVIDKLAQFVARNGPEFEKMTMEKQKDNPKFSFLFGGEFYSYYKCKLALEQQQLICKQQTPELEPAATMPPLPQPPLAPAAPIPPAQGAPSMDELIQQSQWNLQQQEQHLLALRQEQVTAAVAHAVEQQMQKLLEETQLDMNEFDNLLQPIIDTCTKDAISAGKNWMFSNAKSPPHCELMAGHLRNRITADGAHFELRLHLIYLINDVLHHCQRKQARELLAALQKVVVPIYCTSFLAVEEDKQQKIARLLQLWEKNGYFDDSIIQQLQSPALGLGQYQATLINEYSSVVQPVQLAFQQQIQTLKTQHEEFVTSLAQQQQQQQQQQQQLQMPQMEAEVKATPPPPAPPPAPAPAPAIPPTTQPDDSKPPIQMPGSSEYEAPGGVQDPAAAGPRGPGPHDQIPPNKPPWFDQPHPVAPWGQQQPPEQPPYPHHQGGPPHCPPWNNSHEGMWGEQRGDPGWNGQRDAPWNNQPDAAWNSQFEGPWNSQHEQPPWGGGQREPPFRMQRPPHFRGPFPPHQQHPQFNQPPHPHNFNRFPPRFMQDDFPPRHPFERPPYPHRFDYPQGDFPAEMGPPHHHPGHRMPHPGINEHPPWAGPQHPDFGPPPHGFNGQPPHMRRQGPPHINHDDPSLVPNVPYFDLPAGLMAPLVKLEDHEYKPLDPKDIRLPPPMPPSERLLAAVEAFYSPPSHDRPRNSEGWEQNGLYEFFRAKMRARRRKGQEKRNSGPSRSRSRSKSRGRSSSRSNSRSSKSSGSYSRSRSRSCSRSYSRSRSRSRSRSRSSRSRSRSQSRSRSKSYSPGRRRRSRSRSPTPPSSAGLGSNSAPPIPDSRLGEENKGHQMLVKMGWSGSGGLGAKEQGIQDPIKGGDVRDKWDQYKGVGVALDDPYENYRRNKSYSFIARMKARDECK
UniProt P61024, sequence (P61024 whole entry, looked up): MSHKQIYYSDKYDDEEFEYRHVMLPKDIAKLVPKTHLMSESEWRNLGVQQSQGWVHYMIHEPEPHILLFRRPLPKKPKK
UniProt Q00534, sequence (Q00534 whole entry, looked up): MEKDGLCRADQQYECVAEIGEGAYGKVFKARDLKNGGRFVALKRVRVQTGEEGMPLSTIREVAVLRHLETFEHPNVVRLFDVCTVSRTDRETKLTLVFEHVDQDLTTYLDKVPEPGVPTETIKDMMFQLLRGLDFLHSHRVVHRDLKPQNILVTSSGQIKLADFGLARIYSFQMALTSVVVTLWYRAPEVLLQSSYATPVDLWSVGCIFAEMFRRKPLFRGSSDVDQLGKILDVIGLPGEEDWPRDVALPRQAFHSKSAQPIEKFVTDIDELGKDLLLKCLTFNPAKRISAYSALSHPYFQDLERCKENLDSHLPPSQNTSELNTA
UniProt Q96GQ5, sequence (Q96GQ5 whole entry, looked up): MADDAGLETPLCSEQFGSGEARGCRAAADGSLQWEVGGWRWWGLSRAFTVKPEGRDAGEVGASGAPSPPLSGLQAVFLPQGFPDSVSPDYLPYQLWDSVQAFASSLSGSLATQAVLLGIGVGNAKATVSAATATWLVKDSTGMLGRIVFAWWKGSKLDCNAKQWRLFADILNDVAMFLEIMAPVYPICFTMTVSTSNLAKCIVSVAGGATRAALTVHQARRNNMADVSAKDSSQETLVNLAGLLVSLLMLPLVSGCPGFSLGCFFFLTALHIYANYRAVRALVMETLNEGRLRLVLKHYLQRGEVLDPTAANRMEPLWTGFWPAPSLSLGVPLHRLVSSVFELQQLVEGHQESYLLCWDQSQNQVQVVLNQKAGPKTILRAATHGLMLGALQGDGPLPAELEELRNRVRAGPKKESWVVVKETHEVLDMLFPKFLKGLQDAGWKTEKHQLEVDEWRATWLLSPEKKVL
UniProt O75153, sequence (O75153 whole entry, looked up): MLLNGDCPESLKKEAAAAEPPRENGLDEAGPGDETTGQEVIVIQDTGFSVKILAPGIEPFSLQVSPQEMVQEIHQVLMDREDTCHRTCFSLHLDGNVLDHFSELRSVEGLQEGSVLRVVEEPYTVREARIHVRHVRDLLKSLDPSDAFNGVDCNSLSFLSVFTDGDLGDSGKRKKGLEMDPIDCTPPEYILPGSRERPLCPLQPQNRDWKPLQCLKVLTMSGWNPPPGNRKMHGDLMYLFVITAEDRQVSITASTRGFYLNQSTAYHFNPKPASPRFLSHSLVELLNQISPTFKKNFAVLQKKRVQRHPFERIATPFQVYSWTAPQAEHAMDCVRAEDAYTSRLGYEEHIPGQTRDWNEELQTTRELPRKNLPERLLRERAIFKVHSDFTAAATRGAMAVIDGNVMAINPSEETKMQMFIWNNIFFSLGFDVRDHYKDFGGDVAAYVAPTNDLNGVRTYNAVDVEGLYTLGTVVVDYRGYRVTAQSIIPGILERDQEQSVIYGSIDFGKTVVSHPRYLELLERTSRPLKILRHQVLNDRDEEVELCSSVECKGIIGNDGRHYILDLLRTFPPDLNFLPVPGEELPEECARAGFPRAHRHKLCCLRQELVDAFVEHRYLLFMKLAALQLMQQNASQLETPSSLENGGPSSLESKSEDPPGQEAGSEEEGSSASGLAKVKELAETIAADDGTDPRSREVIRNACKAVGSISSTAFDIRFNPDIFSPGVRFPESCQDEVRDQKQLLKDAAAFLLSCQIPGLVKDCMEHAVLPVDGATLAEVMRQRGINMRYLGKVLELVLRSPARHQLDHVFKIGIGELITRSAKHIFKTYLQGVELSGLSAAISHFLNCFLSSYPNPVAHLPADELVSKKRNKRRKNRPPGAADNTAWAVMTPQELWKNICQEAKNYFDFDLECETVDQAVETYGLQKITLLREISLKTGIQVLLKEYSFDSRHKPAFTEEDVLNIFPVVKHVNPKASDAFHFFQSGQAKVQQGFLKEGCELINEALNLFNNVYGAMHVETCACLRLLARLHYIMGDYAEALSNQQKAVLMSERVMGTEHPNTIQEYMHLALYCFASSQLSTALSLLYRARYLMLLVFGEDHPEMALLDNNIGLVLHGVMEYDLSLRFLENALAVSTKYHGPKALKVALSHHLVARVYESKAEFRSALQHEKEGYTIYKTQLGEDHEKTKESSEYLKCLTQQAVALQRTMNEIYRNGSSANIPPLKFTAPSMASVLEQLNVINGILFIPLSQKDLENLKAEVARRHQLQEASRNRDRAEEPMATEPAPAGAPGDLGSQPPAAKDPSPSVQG
UniProt Q00536, sequence (Q00536 whole entry, looked up): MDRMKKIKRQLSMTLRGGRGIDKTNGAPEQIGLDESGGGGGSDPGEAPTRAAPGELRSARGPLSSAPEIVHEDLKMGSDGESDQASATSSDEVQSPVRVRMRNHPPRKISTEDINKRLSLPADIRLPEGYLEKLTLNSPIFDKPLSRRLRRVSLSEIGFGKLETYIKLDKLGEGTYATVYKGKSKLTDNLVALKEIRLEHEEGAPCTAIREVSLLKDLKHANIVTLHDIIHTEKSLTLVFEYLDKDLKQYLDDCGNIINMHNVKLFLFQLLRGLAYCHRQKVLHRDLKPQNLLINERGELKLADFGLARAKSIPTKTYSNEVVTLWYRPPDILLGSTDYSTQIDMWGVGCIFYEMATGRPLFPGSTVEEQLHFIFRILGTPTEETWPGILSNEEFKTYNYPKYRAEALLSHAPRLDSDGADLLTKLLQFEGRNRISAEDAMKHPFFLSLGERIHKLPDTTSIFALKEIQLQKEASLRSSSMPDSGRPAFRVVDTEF
UniProt P35790, sequence (P35790 whole entry, looked up): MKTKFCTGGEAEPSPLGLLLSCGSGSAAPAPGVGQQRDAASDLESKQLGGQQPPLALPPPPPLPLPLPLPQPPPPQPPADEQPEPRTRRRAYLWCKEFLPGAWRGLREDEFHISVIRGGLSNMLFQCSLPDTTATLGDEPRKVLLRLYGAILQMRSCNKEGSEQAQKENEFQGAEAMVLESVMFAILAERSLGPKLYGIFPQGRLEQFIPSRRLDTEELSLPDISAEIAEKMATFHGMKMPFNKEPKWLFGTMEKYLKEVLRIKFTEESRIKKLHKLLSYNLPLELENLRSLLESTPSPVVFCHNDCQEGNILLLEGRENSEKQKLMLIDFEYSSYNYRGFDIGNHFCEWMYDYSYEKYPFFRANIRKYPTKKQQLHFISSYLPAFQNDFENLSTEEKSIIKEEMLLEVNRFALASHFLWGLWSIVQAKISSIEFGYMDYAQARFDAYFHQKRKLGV
UniProt Q96JM3, sequence (Q96JM3 whole entry, looked up): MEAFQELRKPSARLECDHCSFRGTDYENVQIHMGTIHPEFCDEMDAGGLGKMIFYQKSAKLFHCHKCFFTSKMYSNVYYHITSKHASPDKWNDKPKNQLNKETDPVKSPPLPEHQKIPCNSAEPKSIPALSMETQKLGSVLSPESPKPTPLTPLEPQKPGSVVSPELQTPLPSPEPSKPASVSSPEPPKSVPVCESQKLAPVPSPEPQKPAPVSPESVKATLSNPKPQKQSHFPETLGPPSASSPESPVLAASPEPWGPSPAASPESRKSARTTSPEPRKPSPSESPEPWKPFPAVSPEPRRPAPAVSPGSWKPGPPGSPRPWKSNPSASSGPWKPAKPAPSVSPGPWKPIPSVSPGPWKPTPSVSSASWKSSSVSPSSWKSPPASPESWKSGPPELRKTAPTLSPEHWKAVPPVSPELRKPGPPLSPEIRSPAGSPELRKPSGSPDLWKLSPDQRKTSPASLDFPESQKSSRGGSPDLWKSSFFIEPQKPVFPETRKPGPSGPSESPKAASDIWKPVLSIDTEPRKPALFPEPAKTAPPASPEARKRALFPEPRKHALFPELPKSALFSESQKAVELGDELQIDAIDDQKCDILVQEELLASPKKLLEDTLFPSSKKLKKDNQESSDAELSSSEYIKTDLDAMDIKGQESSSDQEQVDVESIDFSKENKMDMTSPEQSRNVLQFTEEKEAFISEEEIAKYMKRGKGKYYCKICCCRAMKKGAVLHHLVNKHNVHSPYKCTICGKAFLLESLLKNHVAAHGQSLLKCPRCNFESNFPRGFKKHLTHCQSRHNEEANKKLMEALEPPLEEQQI

Compound in the experiment: CC1=CC=C(C=C1)SC2=C3C=C(SC3=CN=C2)C(=O)N
As to the kind of experiment: log2 fold change, soluble protein after heating vs DMSO (PISA); higher = thermal stabilisation; K562 cells, 10 uM, 30 min; active = over 0.2 and 3.5 SD of the protein, either way, in both replicates (recomputed). In short, it runs like this:
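K562 cells at 2×10^6 cells/mL were given 10 μM compound for 30 min. Aliquots then went through 3 min of heating across 48°C-58°C, were pooled, and were extracted in PBS with 0.5% NP-40 at 4°C, and the supernatant after 21,000xg for 90 min was quantified by TMTpro 16plex LC-MS/MS with channel sums equalised. Thermal stability relative to control samples, from duplicates, is given as log2 fold change.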
As to CCNB1 (UniProt P14635), the log2 fold change is 0.011.
Regarding CLSPN (UniProt Q9HAW4), the log2 fold change was -0.025.
Consider CDK6 (UniProt Q00534), for which the log2 fold change was 0.044.
To CCNK isoform 4 (UniProt O75909) belongs -0.032; to C16orf58 (UniProt Q96GQ5), 0.021.
With CDC25B isoform 4 (UniProt P30305), the log2 fold change was -0.008.
Regarding CPQ (UniProt Q9Y646), the log2 fold change was -0.005.
Under CCDC57 (UniProt Q2TAC2) stands 0.032.
Under C9orf72 (UniProt Q96LT7) stands 0.027; under CASP3 (UniProt P42574), 0.009; under CLASP2 isoform 3 (UniProt O75122), 0.013.
Under CCM2 isoform 2 (UniProt Q9BSQ5) stands -0.124; under CCDC9 (UniProt Q9Y3X0), 0.019; under CETN2 (UniProt P41208), -0.146.
Consider CKB (UniProt P12277), for which the log2 fold change was -0.008.
Regarding CKS1B (UniProt P61024), the log2 fold change was -0.121.
For CDC42BPA isoform 6 (UniProt Q5VT25), the log2 fold change was 0.01.
On to COX20 isoform 2 (UniProt Q5RI15), for which the log2 fold change was 0.102.
To CHKA (UniProt P35790) belongs -0.125.
To CNOT1 (UniProt A5YKK6) belongs -0.027.
To CHAMP1 (UniProt Q96JM3) belongs 0.005.
CHERP (UniProt Q8IWX8): the log2 fold change is -0.053.
To CERT isoform 3 (UniProt Q9Y5P4) belongs -0.039; to CNOT7 (UniProt Q9UIV1), 0.075; to CPT2 (UniProt P23786), 0.035.
Under COA6 isoform 2 (UniProt Q5JTJ3) stands 0.767 (active); under COMMD2 (UniProt Q86X83), 0.007; under CES2 isoform 4 (UniProt O00748), 0.005.
In the case of CA1 (UniProt P00915), the log2 fold change was 0.03.
Under CHD4 isoform 2 (UniProt Q14839) stands 0.062.
Under CD55 isoform 7 (UniProt P08174) stands 0.021; under CLPTM1L (UniProt Q96KA5), 0.03; under CSE1L (UniProt P55060), 0.068.
Under C4A (UniProt P0C0L4) stands 0.111; under CDK16 isoform 2 (UniProt Q00536), 0.028.
Regarding CLUH (UniProt O75153), the log2 fold change was -0.002.
